# Inconclusive results are not listed. A call without a number means that no potency is given here. A number with no mark means an inactive call. Active and inactive are the calls of the source. Calls follow the shape of the dose curve; as a rule, active = well fitted inhibition curve with a large enough effect; inconclusive = small, poorly fitted or top-dose-only effect; inactive = no such curve, though single readings can be large or run the other way.
# Target: Rap guanine nucleotide exchange factor 3 (Homo sapiens) (UniProt O95398)
# Test: Counterscreen qHTS for antagonist of cAMP-regulated guanine nucleotide exchange factor 3 (EPAC1) (AID 1645888);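 also: fluorescence loss as bound BODIPY-GDP is released from Rap1B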
# Details: Rap1B-BODIPY-GDP nucleotide exchange, fluorescence; series mostly up to 154 µM
# How it was run: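 Rap1B–BODIPY-GDP (250 nM) with 50 uM GDP; compounds pin-transferred to 9.74 nM–152 uM final (activator) or from 7.32 nM upwards (inhibitor). Fluorescence Ex/Em 480/540 nm read at 5 and 30 min, then after adding cAMP or buffer, at room temperature.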
# Sequence of Rap guanine nucleotide exchange factor 3 (Homo sapiens) (O95398 whole entry, looked up): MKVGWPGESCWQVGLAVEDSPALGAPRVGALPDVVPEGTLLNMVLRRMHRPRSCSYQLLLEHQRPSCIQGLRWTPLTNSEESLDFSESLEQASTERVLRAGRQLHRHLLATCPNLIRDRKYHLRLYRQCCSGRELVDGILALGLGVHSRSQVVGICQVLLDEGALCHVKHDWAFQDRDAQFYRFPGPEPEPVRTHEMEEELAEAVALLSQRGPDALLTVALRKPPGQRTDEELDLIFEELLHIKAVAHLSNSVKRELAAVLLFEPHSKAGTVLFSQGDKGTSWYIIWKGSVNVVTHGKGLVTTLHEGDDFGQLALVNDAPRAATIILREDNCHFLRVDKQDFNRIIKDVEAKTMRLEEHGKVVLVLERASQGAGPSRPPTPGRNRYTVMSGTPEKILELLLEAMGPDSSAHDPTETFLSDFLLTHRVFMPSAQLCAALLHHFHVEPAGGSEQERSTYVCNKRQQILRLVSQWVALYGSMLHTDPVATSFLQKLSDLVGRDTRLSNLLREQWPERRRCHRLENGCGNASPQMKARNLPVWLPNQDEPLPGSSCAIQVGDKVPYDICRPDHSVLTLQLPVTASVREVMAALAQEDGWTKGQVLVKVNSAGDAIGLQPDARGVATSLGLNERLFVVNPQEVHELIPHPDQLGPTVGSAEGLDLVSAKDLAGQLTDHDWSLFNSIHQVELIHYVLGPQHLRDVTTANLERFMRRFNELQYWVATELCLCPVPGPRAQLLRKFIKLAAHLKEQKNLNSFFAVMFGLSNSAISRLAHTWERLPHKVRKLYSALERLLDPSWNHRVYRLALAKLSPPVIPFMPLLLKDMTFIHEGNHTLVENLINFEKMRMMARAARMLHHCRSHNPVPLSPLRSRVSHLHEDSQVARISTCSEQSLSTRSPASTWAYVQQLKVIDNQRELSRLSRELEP
Compound,"activity change, negative = inhibition",Potency
O=C1Nc2ccccc2Nc2ncccc21,0.957% [at 30.8 µM],–
O=C(NN1C(=O)/C(=C/c2ccc(O)c(O)c2)SC1=S)c1ccccc1,–,inactive
CCc1ccc(NC(=O)CSc2nnc(Cc3cccn3C)n2-c2ccc(OC)cc2)cc1,-10.1% [at 30.8 µM],–
CCOC(=O)C1C(=O)C=C(c2ccccc2)CC1c1ccccc1 (stereo not given),-11.6% [at 30.8 µM],–
CCCN1C(=O)c2ccccc2NC1c1ccc(OC)cc1OC (stereo not given),–,inactive
CCOc1ccc(NCc2nc3ccccc3n2CCOc2ccccc2)cc1,4.92% [at 30.8 µM],–
O=C(N/N=C\c1cc([N+](=O)[O-])ccc1N1CCCC1)c1ccccn1,-14.6% [at 30.8 µM],–
CN(C)C(=O)c1cccc(-c2cnc3c(NC=O)cc(-c4ccc(F)cc4)cn23)c1,–,inactive
CCc1ccc(Nc2n[n+](-c3ccccc3)c(-c3cc(OC)c(OC)cc3Br)s2)cc1,–,inactive
S=C(NCCCN1CCOCC1)Nc1cccc(-c2nnc3n2CCCCC3)c1,–,inactive
CCOc1ccc(/C(C)=N/NC(=O)C(OC)c2ccccc2)cc1 (stereo not given),–,inactive
Oc1ccc(N=Cc2c(O)ccc3ccccc23)cc1,-17% [at 30.8 µM],–
COc1ccc(C(C(=O)c2ccccc2)c2ccccc2)cc1 (stereo not given),–,inactive
Cc1ccc(C2CC(=O)Oc3cc(C)cc(C)c32)cc1 (stereo not given),–,inactive
CCc1cccc2sc(N3CCN(C(=O)C4CC4)CC3)nc12,–,inactive
Cc1cc(C)cc(NC(=O)N2CCC(CN3CCc4ccccc4C3)CC2)c1,–,inactive
CCOC(=O)[C@@H](NC(=O)/C=C/[C@H]1O[C@@H](n2cc(C)c(=O)[nH]c2=O)C[C@@H]1O)C(C)C,–,inactive
CCOC(=O)COc1ccc(Br)cc1/C=C\c1[nH]c(=O)[nH]c(=O)c1[N+](=O)[O-],-24.7% [at 30.8 µM],–
O=c1[nH]c([N+](=O)[O-])nn1C(c1ccccc1)c1ccccc1,–,inactive
COc1ccc(C(=O)c2ccc(OC)c(OC)c2OC)cc1,–,inactive

Compound,"activity change, negative = inhibition",Potency
Cc1ccc(S(=O)(=O)N2CCN(CC(=O)Nc3ccccc3C(=O)NC3CC3)CC2)cc1,-3.04% [at 30.8 µM],–
Cc1c(C(=O)NCCO)sc2nc3n(c(=O)c12)CCC3,–,inactive
CC[C@H]1C(c2ccc(F)cc2)=NN(c2ccccc2)[C@@H]1CO,-6.73% [at 30.8 µM],–
CC(C)c1nc(SCC(=O)N2CCCc3ccccc32)c2c(=O)n(C)c(=O)n(C)c2n1,–,inactive
COc1cc(-c2c(CCO)sc3ccccc23)cc(OC)c1OC,-51.2% [at 30.8 µM],–
COC(=O)c1cc2oc(C)cc2n1Cc1ccc(Br)cc1F,–,inactive
N#CC(C(=O)NCc1ccco1)c1nc2ccccc2nc1N1CCOCC1 (stereo not given),-11.6% [at 30.8 µM],–
O=C1CNC(=O)c2c(nc3n2CCC3)N1,–,inactive
CC(=O)N1N=C(N)SC1c1ccc(Cl)c(Cl)c1 (stereo not given),-0.904% [at 30.8 µM],–
CC/C(=N/NC(=O)c1ccc2c(c1)OCO2)c1ccccc1O,–,inactive
COc1cc(/C=C2/C(=O)NN(c3ccc(Cl)cc3)C2=O)ccc1OC(=O)c1ccco1,–,inactive
O=C(O)CN1C(=O)/C(=C\c2cccc(OCc3ccccc3F)c2)SC1=S,–,inactive
Cc1ccc(C)c(S(=O)(=O)N2CCN(C(=O)CCCc3c[nH]c4ccccc34)CC2)c1,-6.79% [at 30.8 µM],–
Cc1ccc(C(=O)Nc2ccc(N3CCOCC3)c3nonc23)cc1[N+](=O)[O-],–,inactive
Cc1cccc(C(=O)Nc2cccc(C(=O)N/N=C/c3cccc(C)n3)c2)c1,–,inactive
Cc1nn(-c2ccccc2)c(C)c1NC(=O)COC(=O)Cc1cccc(C(F)(F)F)c1,–,inactive
O=C(c1ccco1)N(CCC(c1ccccc1)c1ccco1)Cc1ccco1 (stereo not given),–,inactive
COC1C(CO)OC(n2c3c(Cl)cccc3c3c4c(c5c6cccc(Cl)c6[nH]c5c32)C(=O)NC4=O)C(O)C1O (stereo not given),–,inactive
Cc1ccc(-n2nc(C(=O)N(C)c3ccc(C)c(C)c3)c3c4ccccc4n(C)c3c2=O)cc1,–,inactive
CN1CCN(CCC(=O)Nc2ccc(Cl)cc2)CC1,–,inactive
